# Laboratory results: PubChem BioAssay (NCI)
# This is part of a sample that, as a whole, favours compounds with a hit. Of some 79,000 tested, about 15% had one in any assay. Calls of active or inactive are those of the source. No stated cut-off is given here; in the data, active means growth inhibition above about 70%; inactive means the rest.
# Test: NCI Yeast Anticancer Drug Screen. Data for the rad50 strain (AID 155);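 further: 0% = growth of vehicle-only cultures of the same strain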
# Settings: S. cerevisiae rad50 strain growth inhibition; at 33.0 µM; active compounds read high
# Procedure, shortened: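 Readout: growth inhibition relative to vehicle-treated cultures. Compound exposure was carried out in a genetically defined yeast strain deficient in DNA damage repair.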
row,SMILES,growth inhibition
1,COc1ccc(/C=C2\CCc3ccccc3C2=O)cc1OC,22% (inactive)
2,CC(=O)CC[N+](C)(C)C,-14% (inactive)
3,O=C(O)[C@H]1[C@@H](C2CCCCC2)O[C@@H](C2CCCCC2)O[C@H]1C(F)(F)F,-4% (inactive)
4,CN(NC(=O)/C(=C/C=C/c1ccccc1)NC(=O)c1ccccc1)C1=C(Cl)C(=O)[N+](c2ccccc2)=CC1,63% (inactive)
5,CCCCOc1ccc(Nc2c3ccccc3nc3ccccc23)cc1,98% (active)
6,N#C/C(=C1C=C/C(=N\O)C(Cl)=C\1)c1ccccc1,13% (inactive)
7,COc1ccc(C(=O)OCCc2ccccc2)cc1,13% (inactive)
8,Cc1c2ccncc2c(C)c2c1oc1ccccc12,97% (active)
9,CCCC#CCOC(=O)c1cc([N+](=O)[O-])cc([N+](=O)[O-])c1,98% (active)
10,Nc1nc(Nc2ccccc2)nc(Nc2ccccc2)n1,11% (inactive)
11,COc1ccc(/C=C2\S/C(=N/Nc3nc(-c4ccccc4)cs3)NC2=O)cc1OC,97% (active)
12,CC(O)CN1C(=O)c2cccc3cc([N+](=O)[O-])cc(c23)C1=O (configuration not stated),88% (active)
13,Cn1c(COc2ccc(/C=N/NC(=O)CCC(=O)N/N=C/c3ccc(OCc4c[n+]5ccccc5n4C)cc3)cc2)c[n+]2ccccc12,5% (inactive)
14,COC1=C(N=[N+]=[N-])C(=O)c2ncccc2C1=O,94% (active)
15,CCN(CC)c1ccc(N=Nc2cc(S(=O)(=O)O)ccc2O)c(O)c1,-28% (inactive)
16,O=C1C(C(O)(C(F)(F)F)C(F)(F)F)CCC1C(O)(C(F)(F)F)C(F)(F)F (configuration not stated),3% (inactive)
17,CN(C)CCNC(=O)c1cccc2nc3c(ccc4ccccc43)nc12,91% (active)
18,O=S(=O)(CCC[C@H]1[C@@H](CCOCc2ccccc2)C2CCCN1O2)c1ccccc1 (some centres not stated),10% (inactive)
19,CCC(C)/C(C)=N/NC(N)=O (configuration not stated),0% (inactive)
20,Nc1c([N+](=O)[O-])cc2c3c(cccc13)CC2,77% (active)
21,CC1=Cc2ccc(C)cc2C(=O)C1=O,99% (active)
22,C=Cc1c(C)c(O)cc2c1-c1ccc(O)c(C)c1CC2,97% (active)
23,NCC(O)CSCc1ccc(Cl)cc1 (configuration not stated),7% (inactive)
24,C[n+]1c(-c2ccc(NC(=O)c3ccc(C(=O)Nc4ccc(-c5cn6ccccc6[n+]5C)cc4)cc3)cc2)cn2ccccc21,76% (active)
25,CNC(=O)OCc1c(COC(=O)NC)c(C)n(-c2ccc(Cl)c(Cl)c2)c1C,97% (active)
26,[O-]c1c2cc(-[n+]3c(-c4ccccc4)cc(-c4ccccc4)cc3-c3ccccc3)cc1COCCOCCOCCOCCOC2,17% (inactive)
27,C[Si](C)(C)Cc1ccccc1C(=O)O,56% (inactive)
